Measured values taken from PubChem BioAssay AID651871 (Sanford-Burnham Center for Chemical Genomics, 2012).

Tested on: H9c2
Assay: cardiomyocyte survival under oxidative or metabolic stress – cell-based, panel, H9c2 and HL-1, ATP luminescence, set 2, SAR follow-up (AID 651871);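 further: cells exposed to stressor for 2 h before ATP readout; reference of the scale not given here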
Conditions: H9c2/HL-1 cardiomyocytes, 2-deoxyglucose stress, with 2-deoxyglucose, run 4, at 39.5 µM (top of the series)

**Q.** Which activity (protection/inhibition) does the source give for COc1ccc2c(c1OC)C(=O)N1c3ccccc3C(=O)N(Cc3cccc(Cl)c3Cl)C21 (stereo unspecified) here?
**A.** 71%
